# Test results: PubChem BioAssay
# Target: Dickkopf-related protein 1 (Homo sapiens) (UniProt O94907)
# Assay: DKK1 binders on small-molecule microarrays, primary screen, biochemical, small-molecule microarray, 635 nm fluorescence scan (AID 1106);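 note: score merges emission near 667 nm with signal to noise over three replicate slides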
# Conditions: DKK1 binding, higher = more signal
# Sequence of Dickkopf-related protein 1 (Homo sapiens) (O94907 whole entry, looked up): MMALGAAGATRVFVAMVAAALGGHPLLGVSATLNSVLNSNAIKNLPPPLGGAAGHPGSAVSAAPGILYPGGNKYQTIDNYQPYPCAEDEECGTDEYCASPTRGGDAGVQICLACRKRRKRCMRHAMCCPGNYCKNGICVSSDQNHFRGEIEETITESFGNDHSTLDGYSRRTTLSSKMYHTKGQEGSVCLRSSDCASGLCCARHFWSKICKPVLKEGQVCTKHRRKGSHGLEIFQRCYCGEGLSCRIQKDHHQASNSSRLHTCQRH
row,Structure (SMILES),composite z-score
1,O=C(O)[C@H](Cc1ccccc1)n1cc(-c2ccccn2)nn1,0.227
2,COC(=O)c1c(CC[C@@H](CO)NC(=O)N[C@H](Cn2cc(-c3ccccc3C)nn2)C(C)C)oc(C(C)=O)c1C(=O)OC,-0.482
3,COc1ccc(NN2C(C(O)c3ccco3)C=CC3C(=O)N(C4CCCCC4)C(=O)C32)cc1 (stereo not given),0.0006
4,Cc1c(NC(=O)/C(C#N)=C/C=C/c2ccc(N(C)C)cc2)c(=O)n(-c2ccccc2)n1C,0.646
5,CN1C2C=C(CCCO)C(C3C(=O)N(C(N)=O)C(=O)C32)C1c1cccs1 (stereo not given),1.45
6,CC(C)CNC(=O)[C@@]1(c2ccc([N+](=O)[O-])cc2)CC(=O)N(C2CCCCC2)[C@@H]1c1ccc(CO)cc1I,-0.477
7,COCCOC(=O)N1C(=O)[C@@]2(c3cc(C#CC4(O)CCCCCC4)ccc31)[C@H](C(N)=O)[C@H]1C(=O)O[C@H](c3ccccc3)[C@H](c3ccccc3)N1[C@@H]2c1ccc(O)cc1,0.489
8,COC(=O)[C@@]1(Cc2ccccc2)[C@H]2c3cc(C(=O)N4CCCC4)n(Cc4cc(F)cc5c4OCOC5)c3C[C@H]2CN1C(=O)c1ccccc1,-0.66
9,CCOC(=O)C[C@H]1[C@H](OC(=O)c2ccccc2-c2ccccc2)[C@@H](NC(=O)CC(C)C)c2cc(OCCCO)ccc2N1C(=O)c1ccc2ccccc2n1,0.45
10,C=CCN1Cc2ccccc2C[C@@]2(N=C(c3ccc(OCCCO)cc3)O[C@H]2c2ccccc2)C1=O,0.0968
11,COCCOC(=O)N1C(=O)[C@@]2(c3cc(C#CC4(O)CCCCCC4)ccc31)[C@H](C(=O)N1CCCCCCC1)[C@H]1C(=O)O[C@H](c3ccccc3)[C@H](c3ccccc3)N1[C@@H]2c1ccc(OCCO)cc1,1.72
12,CN1C(=O)C2C=CC(C(O)c3c(F)cccc3Cl)N(Nc3ccccc3)C2C1=O (stereo not given),-0.534
13,CCCC=C(CCC)[C@@H](NP(=O)(c1ccccc1)c1ccccc1)c1ccc(C(F)(F)F)cc1,-0.15
14,O=C1O[C@@H](c2ccccc2)[C@@H](c2ccccc2)N2[C@@H](c3ccc(O)cc3)[C@]3(C(=O)Nc4ccc(C#CCCO)cc43)[C@@H](C(=O)NC[C@H](O)c3ccccc3)[C@H]12,-1.26
15,CCN(CC)c1ccc(N2CC=CC34O[C@@H]5/C=C\CCC(C)OC(=O)C5[C@H]3C(=O)N(CCO)[C@@H]4C2=O)cc1 (stereo not given in full),-0.771
16,Cc1ccc(S[C@]2(C(=O)NCCN3CCOCC3)CC(=O)N(Cc3ccccc3C(F)(F)F)[C@@H]2c2ccc(CO)cc2I)cc1,-1.15
17,C=CCNC(=O)[C@@H]1[C@H]2C(=O)O[C@H](c3ccccc3)[C@H](c3ccccc3)N2[C@H](c2ccc(OCCO)cc2)[C@@]12C(=O)N(C(=O)OCCOC)c1ccc(C#CC3=CCCCC3)cc12,0.44
18,COC(=O)[C@@]1(Cc2ccccc2)[C@H]2c3cc(C(=O)N4CCCC4)[nH]c3C[C@H]2CN1C(=O)c1ccccc1,-0.988

row,Structure (SMILES),composite z-score
1,C=CCOC(=O)[C@@H]1[C@H]2C(=O)O[C@H](c3ccccc3)[C@H](c3ccccc3)N2[C@H](c2ccc(OCCOC(=O)[C@H]3C[C@H]4C(=O)N[C@@H](CCCC[N+](C)(C)C)C(=O)N4[C@H]3c3ccc(O)cc3)cc2)[C@@]12C(=O)Nc1ccc(I)cc12,1.03
2,COc1c(C)cc(-c2cc3c(c(Cc4ccccc4)n2)[Si](C(C)C)(C(C)C)OC3)cc1C,0.0324
3,COCCOC(=O)N1C(=O)[C@@]2(c3cc(C#CC4(O)CCCCCC4)ccc31)[C@H](c1ccccc1OCCO)N1[C@H](c3ccccc3)[C@H](c3ccccc3)OC(=O)[C@H]1[C@@H]2C(N)=O,1.06
4,CC(C)C(O)C1C=CC2C(=O)N(C)C(=O)C2N1Nc1ccccc1 (stereo not given),0.4
5,CC(=O)N1Cc2ccccc2C[C@]2(N=C(c3ccc(OCCCO)cc3)O[C@@H]2c2ccccc2)C1=O,0.275
6,CCOC(=O)[C@@H]1[C@@H]2C(=O)N(CC)C(=O)[C@@H]2C[C@@H]1Sc1ccccc1,-0.174
7,O=C1OCCC=C[C@H]2OC34C=CCN(c5ccc(Cl)cc5)C(=O)[C@H]3N(CCCCCO)C(=O)[C@@H]4C12 (stereo not given in full),-0.172
8,COc1ccc(CCNC(=O)[C@@]2(Sc3ccc(C)cc3)CC(=O)N(Cc3cc(C(F)(F)F)cc(C(F)(F)F)c3)[C@@H]2c2ccc(CO)cc2I)cc1,-0.744
9,COC(=O)[C@@]1(Cc2ccc(OC)cc2)[C@H]2c3cc(C(=O)N4CCCC4)n(CCc4cc5ccccc5[nH]4)c3C[C@H]2CN1C(=O)c1ccccc1,-0.281
10,COc1ccc(NN2C(C(O)c3ccccn3)C=CC3C(=O)N(C4CCCCC4)C(=O)C32)cc1 (stereo not given),-0.39
11,CN(C)CCCCNC(=O)[C@H]1C[C@H]2C(=O)N[C@@H](CCCCN(C)C)C(=O)N2[C@H]1c1cccc(OCCO)c1,0.418
12,CC(C)(C)OC(=O)CC[C@]1(C(=O)O)N=C(c2ccc(OCCCO)cc2)O[C@H]1c1ccccc1,-0.517
13,COCCOC(=O)N1C(=O)[C@@]2(c3cc(C#Cc4ccc(OC)cc4)ccc31)[C@H](C(=O)NC[C@H](O)c1ccccc1)[C@H]1C(=O)O[C@H](c3ccccc3)[C@H](c3ccccc3)N1[C@@H]2c1ccc(O)cc1,0.95
14,C[C@]1(C(=O)NC2CC2)c2ccccc2C(=O)N(Cc2ccc(OC(F)(F)F)cc2)[C@H]1c1ccc(CO)cc1,-0.758
15,C=CC[C@@]1(C(=O)O)N=C(c2ccc(OCCCO)cc2)O[C@@H]1c1ccccc1,-0.659
16,COC(=O)C1(Cc2ccccc2)C=C2C(=C(C(C)C)C(=O)C2C)CN1 (stereo not given),-1.41
17,COc1ccc(C#Cc2ccc3c(c2)[C@]2(C(=O)N3)[C@H](C(=O)N3CCc4cc(OC)c(OC)cc4C3)[C@H]3C(=O)O[C@H](c4ccccc4)[C@H](c4ccccc4)N3[C@@H]2c2ccc(O)cc2)cc1,0.513
